The results in this text go back to ChEMBL document CHEMBL4513148, “CO-ADD screening of Stellenbosch University (South Africa) compounds”.

Results with a measured potency or affinity are listed apart.

The subject of one experiment is Klebsiella pneumoniae. Conditions: Concentration 32 ug.mL-1; ASSAY_TEST Inhibition of Bacterial Growth; detection method Absorption (OD600); MEDIA CAMHB; plate type 384well; NBS; CORNING #3640; time 18 hr.
Turning to `CCCCCCNNC(=O)CCNC(=O)[C@H](O)C(C)(C)CO`, the Inhibition was determined as 13.13%.
For the compound `CC(C)(CO)[C@H](O)C(=O)NCCc1cn(C[C@H]2O[C@@H](n3ccc(N)nc3=O)[C@H](O)[C@@H]2O)nn1`, the Inhibition is reported as 11.31%.
For `CC(C)(CO)[C@@H](O)C(=O)NCCC(=S)NCCc1ccccc1`, the Inhibition amounted to 23.06%.
On the same count and under the same terms, for `CC(C)(CO)[C@@H](O)C(=O)N/C=C/C(=O)NCCc1ccccc1` the value was 27.58%; for `CC(C)(CN)C(O)C(=O)NCCC(=O)NCCc1ccccc1` (stereo unspecified), 28.43%.
With `CC(CC(=O)NCCc1ccccc1)NC(=O)[C@H](O)C(C)(C)CO` (stereo partly specified), the Inhibition stood at 21.7%.
Same read-out and setting: for `CC(C)(COP(=O)(O)O)[C@@H](O)C(=O)NCCC(=O)NCCc1ccccc1` the value was 20.53%; for `C#CCNC(=O)[C@H](O)C(C)(C)CO`, 17.37%.
In the case of `CC(C)(CO)[C@H](O)C(=O)NCCCc1cn(C[C@H]2O[C@@H](n3ccc(N)nc3=O)[C@H](O)[C@@H]2O)nn1`, the Inhibition was found to be 15.48%.
The same measure, in the same setting: under `CC(C)(C)C(O)C(=O)NCCC(=O)NCCc1ccccc1` (stereo unspecified) stands 24.7%; under `CC(C)(CO)[C@H](O)C(=O)NCCC(=O)OCc1cn(C[C@H]2O[C@@H](n3ccc(N)nc3=O)[C@H](O)[C@@H]2O)nn1`, 19.86%.
On the same count and under the same terms, under `CC(C)(CO)[C@H](O)C(=O)NCc1cn(C[C@H]2O[C@@H](n3ccc(N)nc3=O)[C@H](O)[C@@H]2O)nn1` stands 7.03%.
On the same count and under the same terms, for `CCCCCCCNC(=S)CCNC(=O)[C@H](O)C(C)(C)CO` the value was 15.93%; for `CC(C)(CO)C(O)C(=O)NCCCOP(=O)(O)OCC1OC(n2ccc(N)nc2=O)C(O)C1O` (stereo unspecified), 14.41%; for `CCCCCCCNS(=O)(=O)CCNC(=O)[C@H](O)C(C)(C)CO`, 15.06%.
For the compound `CC(C)(CO)[C@@H](O)C(=O)NCCC(=O)NNCc1ccccc1`, the Inhibition is reported as 28.52%.
The same measure, in the same setting: for `CC(C)(CO)[C@H](O)C(=O)NCCC(=O)NCc1cn(C[C@H]2O[C@@H](n3ccc(N)nc3=O)[C@H](O)[C@@H]2O)nn1` the value was 19%.
The same measure, in the same setting: for `CCCCCCCNC(=O)CCNC(=O)C(O)C(C)(C)C` (stereo unspecified) the value was 17.81%.

The test system of another experiment is Candida albicans. Conditions: 32 ug/mL.
With `CCCCCCNNC(=O)CCNC(=O)[C@H](O)C(C)(C)CO`, the Inhibition was -0.25%.
The same measure, in the same setting: under `CC(C)(CO)[C@H](O)C(=O)NCCc1cn(C[C@H]2O[C@@H](n3ccc(N)nc3=O)[C@H](O)[C@@H]2O)nn1` stands 0.57%.
Same read-out and setting: under `CC(C)(CO)[C@@H](O)C(=O)NCCC(=S)NCCc1ccccc1` stands -0.77%.
The same measure, in the same setting: under `CC(C)(CO)[C@@H](O)C(=O)N/C=C/C(=O)NCCc1ccccc1` stands 6.96%; under `CC(C)(CN)C(O)C(=O)NCCC(=O)NCCc1ccccc1` (stereo unspecified), 3.05%.
For the compound `CC(CC(=O)NCCc1ccccc1)NC(=O)[C@H](O)C(C)(C)CO` (stereo partly specified), the Inhibition came to 3.05%.
Regarding `CC(C)(COP(=O)(O)O)[C@@H](O)C(=O)NCCC(=O)NCCc1ccccc1`, the Inhibition stood at 1.57%.
For `C#CCNC(=O)[C@H](O)C(C)(C)CO`, the Inhibition was -0.84%.
Same read-out and setting: under `CC(C)(CO)[C@H](O)C(=O)NCCCc1cn(C[C@H]2O[C@@H](n3ccc(N)nc3=O)[C@H](O)[C@@H]2O)nn1` stands 1.6%.
Regarding `CC(C)(C)C(O)C(=O)NCCC(=O)NCCc1ccccc1` (stereo unspecified), the Inhibition was found to be 0.67%.
On the same count and under the same terms, under `CC(C)(CO)[C@H](O)C(=O)NCCC(=O)OCc1cn(C[C@H]2O[C@@H](n3ccc(N)nc3=O)[C@H](O)[C@@H]2O)nn1` stands 3.13%.
On the same count and under the same terms, for `CC(C)(CO)[C@H](O)C(=O)NCc1cn(C[C@H]2O[C@@H](n3ccc(N)nc3=O)[C@H](O)[C@@H]2O)nn1` the value was -0.48%.
Still for that read-out and setting: for `CCCCCCCNC(=S)CCNC(=O)[C@H](O)C(C)(C)CO` the value was 2.87%; for `CC(C)(CO)C(O)C(=O)NCCCOP(=O)(O)OCC1OC(n2ccc(N)nc2=O)C(O)C1O` (stereo unspecified), 3.26%; for `CCCCCCCNS(=O)(=O)CCNC(=O)[C@H](O)C(C)(C)CO`, -2.91%.
Regarding `CC(C)(CO)[C@@H](O)C(=O)NCCC(=O)NNCc1ccccc1`, the Inhibition is 4.15%.
Still for that read-out and setting: for `CC(C)(CO)[C@H](O)C(=O)NCCC(=O)NCc1cn(C[C@H]2O[C@@H](n3ccc(N)nc3=O)[C@H](O)[C@@H]2O)nn1` the value was 2.72%; for `CCCCCCCNC(=O)CCNC(=O)C(O)C(C)(C)C` (stereo unspecified), 1%.
